Screening data deposited in PubChem by National Center for Advancing Translational Sciences (NCATS).
Many of the other results were omitted from the sample, so hits are more common in it than they were.
KDM5B inhibitor – Primary screen for KDM5B Histone Demethylases FDH-coupled qHTS; Lysine-specific demethylase 5B (Homo sapiens), Q9UGL1; KDM5B demethylase, FDH-coupled NADH fluorescence (FDH is formaldehyde dehydrogenase); Potency, µM (series often up to 57.7 µM), usual class: inhibitors; 2.6% of 220,000 active; active = well fitted inhibition curve with a large enough effect; note: nearly all actives have a fitted effect of over 70% in size
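Coupled FDH/NAD⁺ fluorescence readout. KDM5BΔAP 200 nM final; compound titration, 10 min RT preincubation; substrate mix 12.5 µM H3K4me3, 25 µM 2-OG, 50 µM Fe(II), 100 µM ascorbate, 0.25 mM NAD⁺, 0.25 U/mL FDH; ΔRFU over 30 min.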
Each line names hits and unclear results; the compound was inactive in the other large screens.

O=C(NC(c1ccccc1)c1ccc(Cl)cc1)c1ccc[n+]([O-])c1 (centres undefined)	none
CC1CCc2nc3ccc4ccccc4c3c(-c3ccccc3O)c2C1 (centres undefined)	none
N#CC1(c2ccc(-c3cccc(CN4CCOCC4)c3)cc2)CCCC1	none
CN(CCc1noc(C(=O)NCc2ccc(F)cc2)n1)C(=O)Nc1cccc(Br)c1	none
CSc1cccc(NC(=O)C(C)Br)c1 (centres undefined)	none
N#C/C(=C/c1ccccc1[N+](=O)[O-])c1ccc(C(F)(F)F)cn1	none
CC(C)CNC(=O)Cc1c[nH]c2ncc(-c3cnn(C)c3)cc12	KDM5B inhibitor 40µM
N#Cc1ccc(NC(=O)N2CCN(Cc3nc(-c4cccc(C(F)(F)F)c4)no3)CC2)cc1	none
COc1ccccc1C(=O)/C=C/c1cccc(OC)c1OC(F)F	none
COc1ccc(CC(=O)NCc2nnc3ccccn23)cc1	none
COc1ccc(CNC(=O)c2cc3n(n2)CC(c2ccc(Cl)cc2)OC3)cc1 (centres undefined)	none
Cc1ccc2nc(/C(C#N)=C\c3ccc(C)s3)[nH]c2c1	none
CCOc1ccccc1C(=O)N1CCC(n2cc(-c3nc(-c4ccccc4)no3)nn2)CC1	none
CN(Cc1nc2ccccc2n1C(F)F)S(=O)(=O)c1c(F)cccc1F	none
COc1ccc(NC(=O)N2CCCC(Cn3cnc4cccnc43)C2)c(C)c1 (centres undefined)	none
CNC(=O)c1cccc(OCc2coc(-c3cccc(F)c3)n2)c1	none
Cc1ccccc1-c1cnc2[nH]cc(CC(=O)NCCN(C)C)c2c1	KDM5B inhibitor 35µM
COc1ccc(-c2cc(C(=O)NCc3c(C)cc(C)[nH]c3=O)c3c(c2)N(C)CCO3)cc1	KDM5B inhibitor 32µM
Cc1oc(-c2cccc(C(F)(F)F)c2)cc1C(=O)NC(C)C	none
O=C(CCc1nnc2ccc(NCc3ccc(Cl)cc3)nn12)NCc1ccc(Cl)cc1	none
N#Cc1cccc(-c2cn3c(n2)N(C(=O)C2CCCO2)CCC3)c1 (centres undefined)	KDM5B inhibitor 32µM
C=CCSc1nc2c(c(=O)[nH]c(=O)n2C)n1CCCCCC	none
Cc1ccc(CNC(=O)c2ccc(-c3ccc(N4CCCCC4)nc3)cc2)o1	KDM5B inhibitor 20µM
COc1ccccc1Nc1nc(-c2ccccc2F)nc2ccccc12	none
CC(=O)NC1=NN(C(C)=O)C(c2ccc(OCc3ccccc3F)c(Br)c2)S1 (centres undefined)	none
NCC1CCCN(Cc2ccc(-c3nc(-c4ccncc4)cc(=O)[nH]3)cc2)C1 (centres undefined)	none
Cc1ncn(CC(=O)N[C@H]2CCOC[C@H]2C2CCOCC2)c1C	none
CCCNc1nc(-c2ccc3[nH]c(=O)oc3c2)cs1	none
Cc1noc(C)c1CCC(=O)NC1CCCc2c1[nH]c1c(Cl)cccc21 (centres undefined)	none
Cc1ccc(-c2cc3c(ccn3C)c(C(=O)NCCc3cnc[nH]3)n2)cn1	none
COC(=O)CCNC(=O)c1ccc(C(C)(C)C)cc1	none
Cc1ccc(-c2cc(N3CCC(CNC(=O)c4n[nH]c5c4CCCC5)CC3)n[nH]2)cc1	none
Cc1nc(-c2ccc(S(=O)(=O)Nc3ccccc3F)cc2)co1	none
Cc1ccc(-c2nc(CNC(=O)C3CCNC3)[nH]c2-c2ccccn2)cc1 (centres undefined)	none
COc1ccc(C(=O)N2CCc3onc(-c4ccc(C(F)(F)F)cc4)c3C2)o1	KDM5B inhibitor 10µM
Cc1ccc(-c2nn(CC(=O)N3CCN(C)CC3)c(=O)c3ccccc23)cc1	none
COc1ccc(NC(=O)N2CCN(c3cnccn3)CC2)cn1	none
Cc1noc2c(NC(C)C)cc(-c3cccnc3)nc12	none
Cc1noc2c(NCc3cnccn3)cc(-c3ccc(Cl)cc3)nc12	none
COc1ccc(NC(=O)Nc2ccc(C)n(CC(=O)O)c2=O)cc1	none
Cc1ccc(OCCC2CCN(C(=O)c3ccsc3)C2)cc1 (centres undefined)	none
COc1ccc(C(=O)NC2CCN(c3cnn(C)c(=O)c3)CC2)cc1OC	none
Cc1cc(C)cc(-n2cccc2)c1	none
CC(C)C[C@@H]1N[C@H](C(=O)NCCN(C)C)Cc2cn(CC3CC3)c3cccc1c23	KDM5B inhibitor 28.2µM
CCONC(=O)c1ccc(C(=O)NOCC)cc1	none
O=C(O)Cn1ccc2cc(OCC3CCN(C(=O)CCC(F)(F)F)CC3)cnc21	KDM5B inhibitor 35µM
NS(=O)(=O)c1ccc(N/N=C/C=C/c2ccccc2)c([N+](=O)[O-])c1	none
c1ccc(CN2CCNc3cnc(Nc4ccncn4)cc3C2)cc1	none
N[C@@H](CO)c1nc(C2CCOCC2)nn1-c1ccccc1F	KDM5B inhibitor 25.1µM
Cc1n[nH]c(C)c1CNC(=O)C1CCN(C(=O)c2ncn3c2COC(c2ccc(F)cc2)C3)CC1 (centres undefined)	none
COC(=O)CNC(=O)c1cc(-c2ccccc2Cl)nc2ccc(Br)cc12	none
Cc1cn2nc(C(=O)Nc3ccc(C)c(F)c3)cc2c(N2CCSCC2)n1	KDM5B inhibitor 25µM
Cc1cccc(C)c1-c1nc(C(=O)N2CCOCC2)n2ccccc12	KDM5B inhibitor 79µM
O=C(c1cc(=O)c2cc(Br)ccc2o1)N(Cc1cccs1)c1ccccn1	none
Cc1ccc(SCc2cc(=O)[nH]c(N3CCN(c4cccc(C(F)(F)F)c4)CC3)n2)cc1	none
O=C(Cc1ccc(Cl)cc1)NC1C2CC3CC(C2)CC1C3 (centres undefined)	none
Cc1cccc(Nc2nc(-c3ccc(C)cc3C)cs2)c1	none
Cc1ccc(Br)c(C(=O)NCc2ccnc3[nH]ccc23)c1	none
C/C(=N/Nc1ccc(S(=O)(=O)Nc2ccc(Cl)cc2)cc1[N+](=O)[O-])c1ccco1	none
O=C(CCc1cc2ccccc2[nH]c1=O)NCCCN1CCCC1=O	none
CCc1cc(=O)n(CC(=O)Nc2cc(C)cc(C)c2)c(N2CCOCC2)n1	none
CCN(CC)Cc1ccc(CNC(=O)c2n[nH]c(=O)c3ccccc23)cc1	none
Cc1ccc(NC(=O)C(=O)c2c[nH]c3ccccc23)cc1Cl	none
CC(C)(C)c1nc(C(=O)NCCc2ccc(Cl)cc2)n2ccncc12	KDM5B inhibitor 79µM
COCCCNC(=O)C(C)(C)Oc1nn(Cc2cccnc2)c2ccc(COC)cc12	none
COc1ccc([C@@H](NC(=O)c2cc3ncccn3n2)C2CC(O)C2)cn1 (some centres undefined)	none
COc1ccc(NC(=O)C2=NO[C@@H]3CN(CCc4ccccc4)C[C@H]23)cn1	none
CC(C)(C)n1ncc2c1NC(=O)CC21C(=O)Nc2cccc(Cl)c21 (centres undefined)	none
Fc1ccc2nc([C@H]3CCN(Cc4ncc[nH]4)C3)[nH]c2c1	KDM5B inhibitor 28µM
CC(C)(C)C(=O)NCc1ccc(-c2csc(NC3CC3)n2)s1	none
COC(=O)CN(C)Cc1cn(-c2ccc(C)cc2)nc1-c1cccc(C)c1	none
CC(=O)Nc1ccc(NC(=O)CSc2nnc3ccc(-c4ccc(F)cc4)nn23)cc1	none
O=C(O)C1(O)CCN(c2ncc(F)c(N3CCOCC3)n2)CC1	KDM5B inhibitor 28µM
CC(=O)Nc1cc(F)ccc1-c1csc(NC(=O)CCc2ccco2)n1	none
COC(=O)c1ccc(CNC(=O)c2ccc(F)cc2)cc1	none
Cc1cc(C)c(CNC(=O)c2cc(-c3cnn(C)c3)cc3c2OCCN3C(C)C)c(=O)[nH]1	KDM5B inhibitor 28µM
Cc1ccc(-c2noc([C@@H]3Cc4nc[nH]c4CN3Cc3ccc(CO)o3)n2)cc1	none
CN(C)C(=O)CNC(=O)c1cc2occc2n1Cc1ccc(Cl)cc1	none
C=CCn1cc(C=O)c2ccccc21	none
O=C([C@H]1O[C@H](CCN2CCN(Cc3ccccc3)CC2)CC[C@@H]1O)N1CCN(c2ccc(F)cc2)CC1	none
C[C@H](NC(=O)C[C@@H]1c2nc(NC(=O)c3ccc(F)cc3)sc2C[C@@H]2[C@](C)(CO)[C@H](O)CC[C@]21C)c1ccccc1	KDM5B inhibitor 32µM
O=C(Cc1c[nH]c2ccccc12)N1CCc2c(nc(-c3ccc(F)cc3)[nH]c2=O)C1	none
O=C(c1ccccc1)N1CCCN(c2nccc(C(F)(F)F)n2)CC1	none
